Measurements reported in PubChem BioAssay (EPA / NIEHS).
Values joined by “and” are separate entries in the source; they are usually repeats but may differ in a detail not shown here. Identical values can stand only once. Records with an inconclusive call do not appear. A structure can be active in one record and inactive in another. Active and inactive are the calls of the source. How the source made its calls: active means hit-call score of the fitted dose curve at least 0.9, where 1 is the maximum; inconclusive means response in the unintended direction; inactive means score below 0.9.

read-out: xenobiotic metabolism (CYP1A2), CYP1A2 (gene 1544); assay: CLD_CYP1A2_48hr: CellzDirect (CLD) Gene Expression Assay for xenobiotic metabolism (CYP1A2) at 48 hours (AID 2283703)
Protocol: CLD_48hr is a cell-based, multiplexed-readout assay that uses hepatocyte, a human liver primary cell, with measurements taken at 48 hours after chemical dosing in a 96-well plate.CLD_CYP1A2_48hr is one of 16 assay component(s) measured or calculated from the CLD_48hr assay. It is designed to make measurements of mRNA induction, a form of inducible reporter, as detected with chemiluminescence signals by Quantitative Nuclease Protection Assay (qNPA) technology.Data from the assay component CLD_CYP1A2_48hr was analyzed at the endpoint, CLD_CYP1A2_48hr, in the positive analysis fitting direction relative to DMSO as the negative control and baseline of activity. Using a type of inducible reporter, gain-of-signal activity can be used to understand changes in the reporter gene as they relate to the gene CYP1A2. Furthermore, this assay endpoint can be referred to as a primary readout. To generalize the intended target to other relatable targets, this assay endpoint is annotated to the cyp intended target family, where subfamily is xenobiotic metabolism.
Human hepatocyte cultures were treated daily for two consecutive days with fresh dosing solutions containing appropriate concentrations of the 320 ToxCast chemicals (chemical identities were blinded to CellzDirect and other ToxCast collaborators), vehicle control (0.2% DMSO), and positive control inducers as summarized in Table 1. Due to the large number of treatment groups and chemicals examined, the ToxCast chemicals were divided into two groups (spanning two independent cultures of hepatocytes from separate donor preparations (Hu778: ToxCast plates 1 and 2; Hu776: ToxCast plates 3 and 4). Each preparation of human hepatocyte cultures was treated with respective vehicle control, medium only control, set of six positive controls/reference chemicals for the five hepatic receptor pathways, and a subset of eight of the ToxCast chemicals (indoxacarb, pyrithiobac-sodium, norflurazon, cyhalofop-butyl, methomyl, thiram, acetochlor, and propiconazole). These replicate data, coupled with internal replicates designed within the blinded ToxCast chemical library, provided additional data to evaluate interindividual differences between hepatocyte preparations and their potential impact on chemical profiles.Cell morphology and integrity were evaluated using phase-contrast microscopy as an indicator of hepatocyte cell health (Tyson & Green, 1987). Cultures for each treatment group (i.e., media, vehicle [0.2% DMSO], positive control inducers [multiple concentrations], and the ToxCast chemicals [multiple concentrations]) were observed and cell morphology was assessed relative to vehicle control cultures at each harvest time point (0, 6, 24, or 48 h). […] Images were evaluated at the conclusion of the study to assess changes in cell integrity and account for the effects of chemical exposure on uncharacteristic changes in concentration-dependent gene expression profiles. The results from these determinations of apparent cytotoxicity were annotated (yes/no) alongside the corresponding qNPA data for reference.At the conclusion of each treatment period, hepatocyte cultures (96-well) were washed with 1 volume of HBSS, lysed by addition of 25 ul ArrayPlate lysis buffer (HTG, Tucson, AZ), and 70 ul/well of Denaturation Oil, denatured by incubation at 95C for 10 min, and frozen at approximately -70C until analysis by nuclease protection assay (qNPA) (Roberts et al., 2007). For qNPA analysis, cell lysates were thawed at 50C for approximately 30 min, qNPA probes were added, and samples were incubated at 95C for 10 min to begin the detection process by denaturing the target RNA, dissociating the duplexes and secondary structure hybridization. At the conclusion of the hybridization period, S1 nuclease reagent was added to each sample to digest all nonprotected nucleotides at 50C for 60-90 min. […]

| SMILES | AC50 | outcome |
| --- | --- | --- |
| COc1nc(C)nc(NC(=O)NS(=O)(=O)c2ccccc2CCC(F)(F)F)n1 | 8.01 µM (active) | inactive |
| CC1=C(C(=O)Nc2ccccc2)SCCO1 | 31.1 µM (active) |  |
| CN(C)C(=S)SSC(=S)N(C)C | 34 µM (active) |  |
| C=CCC1=C(C)C(OC(=O)C2C(C=C(C)C)C2(C)C)CC1=O (stereo not given) |  | inactive |
| Cc1c(F)c(F)c(COC(=O)C2C(/C=C(\Cl)C(F)(F)F)C2(C)C)c(F)c1F (stereo not given) | 4.46 µM (active) |  |
| CCOP(=S)(OCC)SCn1c(=O)oc2cc(Cl)ccc21 | 3.96 µM (active) |  |
| COC(=O)C(C)Oc1ccc(Oc2ccc(Cl)cc2Cl)cc1 (stereo not given) | 20 µM (active) and 12.1 µM (active) | inactive |
| COc1nc(NC(C)C)nc(NC(C)C)n1 | 7.97 µM (active) |  |
| COC(=O)c1ccccc1C(=O)OC |  | inactive |
| CC(C)(C)c1ccc(CSc2cnn(C(C)(C)C)c(=O)c2Cl)cc1 |  | inactive |
| C=CC1(C)OC(=O)N(c2cc(Cl)cc(Cl)c2)C1=O (stereo not given) | 0.966 µM (active) |  |
| N#CC(CCc1ccc(Cl)cc1)(Cn1cncn1)c1ccccc1 (stereo not given) | 2.3 µM (active) |  |
| Oc1ccccc1-c1ccccc1 | 9.96 µM (active) |  |
| CCCCNC(=O)n1c(NC(=O)OC)nc2ccccc21 | 6.67 µM (active) |  |
| Cc1ccc(-c2c(Cl)nc(C#N)n2S(=O)(=O)N(C)C)cc1 |  | inactive |
| CS/C(C)=N/OC(=O)N(C)SN(C)C(=O)O/N=C(\C)SC |  | inactive |
| CCOc1cc(Oc2ccc(C(F)(F)F)cc2Cl)ccc1[N+](=O)[O-] | 0.845 µM (active) |  |
| O=C(Nc1ccccc1)Nc1ccnc(Cl)c1 | 7.3 µM (active) |  |
| COC(=O)N(OC)c1ccccc1COc1ccn(-c2ccc(Cl)cc2)n1 | 0.54 µM (active) |  |

| SMILES | AC50 | outcome |
| --- | --- | --- |
| COc1nc(C)nc(NC(=O)NS(=O)(=O)c2ccccc2Cl)n1 |  | inactive |
| CCON=C(CC)C1=C(O)CC(c2c(C)cc(C)cc2C)CC1=O (stereo not given) |  | inactive |
| CCNc1nc(Cl)nc(NCC)n1 | 8.97 µM (active) |  |
| CCCC1COC(Cn2cncn2)(c2ccc(Cl)cc2Cl)O1 (stereo not given) | 5.36 µM (active) |  |
| CNC(=S)S | 20 µM (active) |  |
| COc1ccc(C(c2ccc(OC)cc2)C(Cl)(Cl)Cl)cc1 | 8.31 µM (active) |  |
| C#CCOS(=O)OC1CCCCC1Oc1ccc(C(C)(C)C)cc1 (stereo not given) | 3.47 µM (active) |  |
| CON(C)C(=O)Nc1ccc(Cl)c(Cl)c1 | 1.27 µM (active) |  |
| CCCCNC(=O)OCC#CI |  | inactive |
| CC1COC(Cn2cncn2)(c2ccc(Oc3ccc(Cl)cc3)cc2Cl)O1 (stereo not given) | 0.397 µM (active) |  |
| CC(C)Oc1cc(-n2nc(C(C)(C)C)oc2=O)c(Cl)cc1Cl | 6.1 µM (active) |  |
| CCNc1nc(Cl)nc(NC(C)C)n1 | 10.2 µM (active) |  |
| COc1cnc(OC)n2nc(NS(=O)(=O)c3c(OCC(F)F)cccc3C(F)(F)F)nc12 |  | inactive |
| CCCCC(CC)COC(=O)c1ccccc1C(=O)OCC(CC)CCCC (stereo not given) |  | inactive |
| O=C(O)c1nc(Cl)ccc1Cl | 7.28 µM (active) |  |
| Fc1ccc(Oc2ccnc3cc(Cl)cc(Cl)c23)cc1 | 3.98 µM (active) |  |
| C=CCC1=C(C)[C@@H](OC(=O)[C@@H]2[C@@H](C=C(C)C)C2(C)C)CC1=O |  | inactive |
| Cc1cc(Cl)ccc1OCC(=O)O |  | inactive |
| COC(=O)C=C(C)OP(=O)(OC)OC |  | inactive |
